DAGLB inhibitor = blocks human DAGLB lipase activity | Q8NCG7 | HEK293T DAGLB membrane lysate, EnzChek fluorogenic substrate | inhibition, % at 5.17 µM | 0.059% of 340,000 active | AID 504411; in the data active means inhibition above about 34%;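 further: 0% = enzyme with vehicle and 100% = wells lacking enzyme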
Target sequence (Q8NCG7 whole entry, looked up): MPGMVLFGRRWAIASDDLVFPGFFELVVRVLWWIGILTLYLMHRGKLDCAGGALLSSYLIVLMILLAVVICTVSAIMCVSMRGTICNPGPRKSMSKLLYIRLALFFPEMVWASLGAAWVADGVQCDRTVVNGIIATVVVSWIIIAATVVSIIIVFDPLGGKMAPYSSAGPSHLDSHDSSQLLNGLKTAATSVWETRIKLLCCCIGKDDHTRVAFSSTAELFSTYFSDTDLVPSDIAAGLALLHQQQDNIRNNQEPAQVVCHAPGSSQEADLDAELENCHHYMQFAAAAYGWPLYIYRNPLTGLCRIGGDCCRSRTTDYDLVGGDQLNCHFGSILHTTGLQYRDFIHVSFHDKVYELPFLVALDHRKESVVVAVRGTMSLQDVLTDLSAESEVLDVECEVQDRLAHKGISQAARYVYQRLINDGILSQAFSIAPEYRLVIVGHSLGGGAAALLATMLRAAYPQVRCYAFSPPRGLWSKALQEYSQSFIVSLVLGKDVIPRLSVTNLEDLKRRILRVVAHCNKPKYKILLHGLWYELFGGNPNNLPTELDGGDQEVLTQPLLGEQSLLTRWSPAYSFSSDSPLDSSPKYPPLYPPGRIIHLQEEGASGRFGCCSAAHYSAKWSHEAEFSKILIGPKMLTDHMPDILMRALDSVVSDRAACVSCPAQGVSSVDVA
MsrA inhibitor = bovine MsrA inhibition | purified bovine MsrA, absorbance read-out | inhibition, % at 15.5 µM | 0.75% of 360,000 active | AID 651718; in the data active means inhibition above about 4.5%;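 further: 0% = vehicle wells with enzyme and 100% = reference inhibitor wells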
Pemphigus Ab inh = blocks pemphigus antibody binding to human desmoglein-3; P32926; DSG3-coupled beads, scFv-anti-DSG3-GFP binding, flow cytometry; stronger effect = lower value; binding (percent of control), % at 10 µM; 0.48% of 310,000 active; AID 588358;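 active means binding more than 3 SD below its plate's average and above zero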;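 further: hits lower antibody fragment binding to DSG3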
NadD block = blocks S. aureus nicotinate mononucleotide adenylyltransferase. purified NadD enzyme, colorimetric absorbance read-out. inhibition, % at 20 µM. 0.78% of 360,000 active; in the data active means inhibition above about 26%
bovine MsrA act = activates bovine MsrA enzyme; purified bovine MsrA, absorbance read-out; activation, % at 10.6 µM; 0.3% of 360,000 active; AID 602163; in the data active means activation above about 7.5%;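 further: 0% = vehicle and 100% = reference activator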
rCAG RNA binder = r(CAG) repeat RNA binding. AID 651821. 1.3% of 370,000 active. inhibition, % at 3 µM. TO-PRO-1 dye displacement fluorescence;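 active means inhibition above the plate cutoff, the mean of all test compounds on that plate plus 3 SD, cut at about 35% in these data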;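 further: 0% = DMSO alone and 100% = 100 µM mitoxantrone as full dye displacement; higher means more dye released from RNA so lower well fluorescence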
rCAG binder conf = r(CAG) RNA repeat binding, confirmation; shares compounds with rCAG RNA binder; TO-PRO-1 dye displacement fluorescence; inhibition, % at 3 µM; 70% of 4,300 active; AID 652065;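 active means inhibition above a per-plate cutoff, the mean inhibition of sample wells plus 3 SD, cut at about 35% in these data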;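 further: loss of TO-PRO-1 fluorescence as compound displaces dye from 1x1 AA loop RNA; 0% = DMSO only wells and 100% = 100 µM mitoxantrone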
DNA CAG counter = disrupts DNA CAG TO-PRO-1 complex, flagging rCAG hits. shares compounds with rCAG RNA binder. d(CAG) DNA oligo TO-PRO-1 dye displacement, fluorescence. inhibition, % at 3 µM. 94% of 4,300 active. AID 652068;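 active means inhibition above its plate's cutoff, the mean test-well inhibition plus 3 SD, cut at about 4.8% in these data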;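 further: 0% = DNA dye mix with DMSO and 100% = 100 µM mitoxantrone; hits displace the dye from DNA and so lower well fluorescence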
DNA CAG DR = counter-screen for rCAG binders: inhibitors of DNA CAG TO-PRO-1 complex. shares compounds with rCAG RNA binder. DNA CAG/GTC duplex TO-PRO-1 dye displacement fluorescence. IC50, µM. 20% of 250 active; in the data active means IC50 below about 10 µM
An asterisk follows results filed as active; i = inactive; . = no result shown. The list is not random: actives were taken first. Their share in the collection is about 3.2%.

SMILES	DAGLB inhibitor	MsrA inhibitor	Pemphigus Ab inh	NadD block	bovine MsrA act	rCAG RNA binder	rCAG binder conf	DNA CAG counter	others
CCc1nnc(NS(=O)(=O)c2ccc(NC(=O)c3ccc([N+](=O)[O-])s3)cc2)s1	8.6	2.5	98.8	-0.9	1.3	60.7*	48.4*	15.2*
O=C(C1CCN(S(=O)(=O)N2CCOCC2)CC1)N1CCOCC1	-0.5	-0.3	105.5	-0.9	-2.6	-0.8	.	.
C=CCNC(=O)c1onc(CSc2ccccc2)c1C(=O)O	1.8	0.4	100.2	-3.8	-0.9	6.0	.	.
Cc1ccc(-c2csc(NC(=O)c3cccc(C)c3)c2C(=O)O)cc1	16.2	1.8	105.6	-1.8	-2.3	76.7*	58.5*	20.9*
O=C(CSc1nc2ccccc2n1Cc1ccccc1Cl)N/N=C/c1ccccc1C(=O)O	3.9	3.3	99.8	9.3	3.0	38.8*	54.2*	15.6*
Cc1ccc(OCCSc2nc3ccccc3n2CC(=O)O)c(C(C)C)c1	6.6	0.4	99.2	6.4	-2.8	38.2*	41.1*	9.8*
Cc1cccc(NS(=O)(=O)c2nnc(NC(=O)c3ccc(Cl)cc3)s2)c1	11.0	3.1	96.3	5.6	0.6	36.6*	34.1	11.9*
CC1=C(C(=O)N2CCOCC2)CC(CC(=O)NC2CCCC2)C(=O)N1Cc1ccccc1 (stereo unspecified)	4.2	0.2	102.2	0.4	-5.6	-0.4	.	.
c1ccc(C[C@H]2COc3c4ccccc4nn32)cc1	.	-0.3	.	.	.	2.9	.	.
COCCNc1nc(NCCCN2CCCC2=O)c2sccc2n1	.	-1.1	.	1.4	-2.5	0.5	.	.
CC[C@@H](C)[C@H](NC(=O)Cc1c(C)c2c(cc(C)c3c(C)c(C)oc32)oc1=O)C(=O)O	4.0	2.9	103.6	9.3	-0.3	35.2*	32.5	5.7*
Cc1cccc(NC(=O)Cn2nnc(-c3ccccc3F)n2)c1C	.	.	.	.	.	4.1	.	.
O=C(NCC1CC1)c1cc2c(c(-c3cccc(-c4ccccc4F)c3)n1)[C@@H](CCO)N(C(=O)CC1CC1)C2	.	1.1	.	-5.8	-2.0	6.6	.	.
COc1ccc(C2C(C(=O)Nc3ccc(Cl)cc3)CCC(=O)N2c2ccc(OC)cc2)cc1 (stereo unspecified)	.	.	.	.	.	0.4	.	.
CC1CN(S(=O)(=O)c2ccc(C(=O)Nc3ccc(S(=O)(=O)Nc4nccs4)cc3)cc2)CC(C)O1 (stereo unspecified)	2.4	-0.4	97.4	4.0	-3.7	57.0*	65.0*	18.8*
O=C(O)c1ccccc1-c1ccccc1C(=O)Nc1cccc(-c2nc3ccccc3o2)c1	13.0	0.7	94.2	0.7	-3.4	64.7*	60.0*	21.8*
O=C1/C(=C/c2ccco2)SC(=S)N1CC1CCCO1 (stereo unspecified)	.	1.5	93.4	7.2	-3.6	46.1*	16.3	8.6*
O=C(CN1C(=O)c2cccc3cccc1c23)Nc1ccc(S(=O)(=O)Nc2nccs2)cc1	2.9	1.8	101.2	.	0.3	66.9*	47.4*	17.2*
COc1cc(C(=O)NCCNC(=O)c2ccco2)cc(OC)c1OC	11.3	2.3	106.9	18.5	-1.1	45.8*	42.6*	12.6*
C[C@H](O)[C@@H]1CN2CCc3ccc(N4CCOCC4)cc3[C@@H]2C[C@@H]1N(C)C(=S)NCCc1ccccc1	.	.	.	.	.	2.8	.	.
CC(=O)c1cc(-c2ccc(Cl)c(C(F)(F)F)c2)c(=O)n2c1CCC2	.	.	.	.	.	-0.9	.	.
CCSc1nnc(NC(=O)c2nc(S(=O)(=O)Cc3ccc(F)cc3)ncc2Cl)s1	10.1	0.7	102.7	2.0	-2.7	36.1*	29.4	5.8*
NC(=O)N/N=C/C=C/c1ccccc1	-0.1	0.8	101.2	-4.0	-1.6	-2.1	.	.
O=C1OC(c2ccccc2)(c2cc(Br)c(O)c(Br)c2)c2ccccc21 (stereo unspecified)	18.9	-1.1	93.0	8.4	-3.3	49.8*	57.1*	15.7*
CCN(CC)S(=O)(=O)c1cc(C(=O)Nc2ccccc2C(=O)O)ccc1OC	4.4	-0.7	99.4	2.2	-3.1	37.3*	29.4	6.6*
SMILES	DAGLB inhibitor	MsrA inhibitor	Pemphigus Ab inh	NadD block	bovine MsrA act	rCAG RNA binder	rCAG binder conf	DNA CAG counter	others
CCOC(=O)CCCNc1ccc([N+](=O)[O-])cc1[N+](=O)[O-]	0.5	1.0	85.8	5.5	-14.0	-4.8	.	.
Cc1nc(SCc2nc3c(C)cccc3[nH]2)c2oc3ccccc3c2n1	-5.7	0.0	100.6	5.1	-5.8	6.6	.	.
Cc1cc(OC(C)CCN2CCC(C(O)(c3ccccc3)c3ccccc3)CC2)ccc1Br (stereo unspecified)	.	.	.	.	.	5.5	.	.
COc1ccc(CN(C)S(=O)(=O)c2nnc(NC(=O)c3cccc(F)c3)s2)cc1OC	1.6	0.9	100.3	2.0	-9.3	56.6*	60.1*	23.6*
Cc1ccc(-c2csc3nc(SCC(=O)Nc4ccc(Cl)c(C(=O)O)c4)[nH]c(=O)c23)cc1	11.1	-0.3	95.3	16.6	-0.1	80.6*	55.1*	20.2*
Cc1ccccc1NC(=O)CSc1ccc(-c2ccc(-n3cccn3)cc2)nn1	-4.7	0.2	98.5	6.4	-10.1	0.2	.	.
Cc1ccc(-c2csc(NC(=O)c3ccccc3Cl)c2C(=O)O)cc1	12.9	0.9	93.5	-2.3	-7.6	46.0*	31.8	7.5*
O=C(Nc1cccc(Cl)c1)c1cc(-c2ccco2)on1	-3.8	-0.5	101.8	-5.3	-2.0	6.4	.	.
Fc1ccc(-c2ccc3c(c2)C2CC3CCN2Cc2ccc3c(c2)OCO3)cc1 (stereo unspecified)	-8.8	0.3	107.5	0.1	1.4	1.9	.	.
CCn1c(=S)[nH]c2c(=O)n(C)c(=O)n(C)c21	-1.8	2.0	88.0	-0.2	-4.8	-0.1	.	.
CC1(C(=O)NS(=O)(=O)c2cccc(Cl)c2)CCN1C(=O)C1(c2ccc(Cl)cc2)CCC1 (stereo unspecified)	.	-0.5	.	7.0	1.4	61.2*	67.5*	18.0*
O=C(c1ccco1)[C@@H]1[C@@H]2C(=O)N(c3ccc(Br)cc3)C(=O)[C@@H]2C2c3ccccc3C=CN21 (stereo partly specified)	3.4	0.6	102.1	32.1*	1.4	38.1*	29.4	15.6*
Cc1ccc(S(=O)(=O)/N=C2/NC(=O)/C(=C\c3ccccc3)S2)cc1	13.6	3.6	102.3	6.1	-5.5	82.6*	76.5*	35.7*
C=CCSC1=N/C(=C\C=C\c2ccco2)C(=O)S1	4.1	0.4	99.6	5.5	6.4	57.6*	45.4*	21.2*	DNA CAG DR=i

Assay outcomes (PubChem)
